Laboratory results: PubChem BioAssay AID651621 (National Center for Advancing Translational Sciences (NCATS), 2012)
The source made the active and inactive calls.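 Rule for the calls: active = inhibition of 60% or more at 11 µM; inconclusive = inhibition from 30% up to under 60% at 11 µM; inactive = inhibition below 30% at 11 µM.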

target: Ubiquitin carboxyl-terminal hydrolase 1 (Homo sapiens) + WD repeat-containing protein 48 (Homo sapiens) (UniProt O94782+Q8TAF3); assay: Inhibitors of USP1/UAF1: SAR in USP1/UAF1 diubiquitin SDS-PAGE gel assay; settings: purified USP1/UAF1, K63 diubiquitin cleavage, at 11 µM, stronger effect = higher value
From the text: Deubiquitinating enzymes (DUBs) are a class of enzymes that can cleave isopeptide bond formed between the C-terminal carboxylate of ubiquitin and a lysine side-chain amino group on the target protein. Among them, ubiquitin specific proteases (USPs) constitute the largest DUB family. Human USPs are emerging as promising targets for pharmacological intervention because of their connection to a number of human diseases, including prostate, colon and breast cancer (1, 2), pediatric acute lymphoblastic leukemia (3), and familial cylindromatosis (4). The advantage of inhibiting USPs lies in the potential specificity of therapeutic intervention that can lead to better efficacy and reduce nonspecific side effects. In a collaboration between the University of Delaware and the NIH Chemical Genomics Center, a high-throughput screen assay was developed to screen for USP1/UAF1 inhibitors (5). This assay is a orthogonal assay that tested for activity in a USP1/UAF1 diubiquitin SDS-PAGE gel assay. NIH Chemical Genomics Center [NCGC] […]
The inhibition assay contains 100 nM for USP1/UAF1, 2 microM K63 linked diubiquitin, and inhibitors at varied concentrations (0.08 microM - 114 microM). […] The intensity of the individual diubiquitin and monoubiquitin band was quantified using Quantity One 4.3.1 (Biorad, Hercules, CA). The percentage of the conversion was determined and used to calculate the reaction rate. […]

Sequence of Ubiquitin carboxyl-terminal hydrolase 1 (Homo sapiens) + WD repeat-containing protein 48 (Homo sapiens) (O94782 whole entry, looked up): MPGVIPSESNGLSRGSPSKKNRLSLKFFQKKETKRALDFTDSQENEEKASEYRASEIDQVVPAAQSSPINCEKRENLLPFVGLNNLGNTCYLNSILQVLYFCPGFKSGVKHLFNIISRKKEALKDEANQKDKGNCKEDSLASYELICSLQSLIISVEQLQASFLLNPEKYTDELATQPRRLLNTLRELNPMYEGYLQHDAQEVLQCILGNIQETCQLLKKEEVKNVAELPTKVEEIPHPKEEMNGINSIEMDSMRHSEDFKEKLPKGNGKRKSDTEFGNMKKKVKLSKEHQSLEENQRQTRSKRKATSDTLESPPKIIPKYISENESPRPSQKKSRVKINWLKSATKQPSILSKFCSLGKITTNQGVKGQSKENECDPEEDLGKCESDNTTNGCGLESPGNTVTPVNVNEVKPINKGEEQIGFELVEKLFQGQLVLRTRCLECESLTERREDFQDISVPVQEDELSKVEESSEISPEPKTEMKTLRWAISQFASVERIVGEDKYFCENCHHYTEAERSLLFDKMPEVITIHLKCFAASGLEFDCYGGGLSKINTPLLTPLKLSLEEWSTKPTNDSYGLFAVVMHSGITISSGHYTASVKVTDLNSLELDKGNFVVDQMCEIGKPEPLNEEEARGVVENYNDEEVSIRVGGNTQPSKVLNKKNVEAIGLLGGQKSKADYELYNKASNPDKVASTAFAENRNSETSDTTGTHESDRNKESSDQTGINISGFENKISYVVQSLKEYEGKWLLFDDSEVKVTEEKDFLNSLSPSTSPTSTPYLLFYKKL
Sequence of Ubiquitin carboxyl-terminal hydrolase 1 (Homo sapiens) + WD repeat-containing protein 48 (Homo sapiens) (Q8TAF3 whole entry, looked up): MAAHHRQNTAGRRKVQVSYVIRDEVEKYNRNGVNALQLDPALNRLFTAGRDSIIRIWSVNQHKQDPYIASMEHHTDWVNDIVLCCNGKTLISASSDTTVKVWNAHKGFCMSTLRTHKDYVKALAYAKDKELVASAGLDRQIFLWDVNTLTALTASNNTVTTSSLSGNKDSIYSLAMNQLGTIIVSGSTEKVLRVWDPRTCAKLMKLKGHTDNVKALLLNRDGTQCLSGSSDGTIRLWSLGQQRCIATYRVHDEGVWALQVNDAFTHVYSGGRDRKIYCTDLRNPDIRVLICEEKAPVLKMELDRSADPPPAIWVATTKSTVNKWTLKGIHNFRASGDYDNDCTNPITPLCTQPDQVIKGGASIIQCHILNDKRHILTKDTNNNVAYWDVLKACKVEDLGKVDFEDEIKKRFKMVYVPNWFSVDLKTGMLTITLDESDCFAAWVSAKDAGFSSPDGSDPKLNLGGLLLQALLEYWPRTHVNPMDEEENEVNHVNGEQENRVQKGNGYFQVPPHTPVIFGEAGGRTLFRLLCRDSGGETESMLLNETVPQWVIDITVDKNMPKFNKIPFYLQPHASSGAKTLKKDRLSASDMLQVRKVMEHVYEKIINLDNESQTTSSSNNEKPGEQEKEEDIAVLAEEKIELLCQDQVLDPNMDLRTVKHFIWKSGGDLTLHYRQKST

| SMILES | inhibition |
| --- | --- |
| Cc1cnc(-c2ccccc2C(C)C)nc1NCc1ccc(-n2ccnn2)cc1 | 98.5% (active) |
